Compound activity: PubChem, National Center for Advancing Translational Sciences (NCATS)
NS1 function inh: blocks influenza NS1 protein function | Potency, µM (titrated, usually from 46.1 µM), inactives show top-dose activity, positive = more growth | 270,000 tested, 0.4% active | AID 2326; calls by dose curve; note: potency is the fitted concentration of half-maximal effect; actives are rising curves; nearly all actives have a fitted effect of over 50% in size
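Recovery from NS1-induced slow growth read by OD600 in budding yeast switched to galactose assay medium (pH 6.0, -URA) at 1:100 dilution. Compound 23 nl per well; the matching strain lacking NS1 serves as control.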
AmpC inh detg: blocks E. coli AmpC beta-lactamase in detergent assay. AmpC hydrolysis of nitrocefin, absorbance 480 nm, 0.01% Triton. Potency, µM (series often up to 114 µM), for inactives: at the top dose activity change, negative = inhibition, usual class: inhibitors. 370,000 tested, 0.041% active. P00811;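 note: potency is the fitted concentration of half-maximal effect; 0% = no-compound wells and -100% = no-enzyme wells; nearly all actives have a fitted effect of over 25% in size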
Target sequence (P00811 whole entry, looked up): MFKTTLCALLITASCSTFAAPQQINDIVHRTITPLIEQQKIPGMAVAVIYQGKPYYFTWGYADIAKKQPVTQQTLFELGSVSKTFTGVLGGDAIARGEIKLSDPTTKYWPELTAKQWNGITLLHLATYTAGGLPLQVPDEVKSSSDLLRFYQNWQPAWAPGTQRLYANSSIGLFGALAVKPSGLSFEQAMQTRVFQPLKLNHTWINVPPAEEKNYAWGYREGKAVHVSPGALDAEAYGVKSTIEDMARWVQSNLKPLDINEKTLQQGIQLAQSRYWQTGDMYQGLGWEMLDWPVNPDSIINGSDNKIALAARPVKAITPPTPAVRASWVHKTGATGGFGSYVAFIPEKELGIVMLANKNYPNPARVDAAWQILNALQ
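AmpC (5.3 nM in the dispensed reagent) in 20 mM phosphate pH 7.0 with 0.01% (detergent screen) or 0.0001% Triton X-100 was preincubated with compounds for 15 min at room temperature. Nitrocefin was then added from an 800 uM solution, and hydrolysis was followed at 480 nm.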
AmpC inh no detg: AmpC beta-lactamase inhibition without detergent | Potency, µM (titrated, usually from 57.1 µM), for inactives: top-dose activity change, negative = inhibition, actives largely listed as inhibitors | AmpC nitrocefin hydrolysis, absorbance 480 nm, 0.0001% Triton | 330,000 tested, 0.52% active;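 note: potency is the fitted concentration of half-maximal effect; plate controls were no compound for no effect and no enzyme for full effect; nearly all actives have a fitted effect of over 20% in size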
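20 mM phosphate pH 7.0 + 0.01% (detergent screen) or 0.0001% Triton X-100; 5.3 nM AmpC reagent; cpd preinc 15 min RT; nitrocefin (800 uM stock) to start; A480 q20 s × 4 min; Activity was normalised to no-enzyme and no-compound control wells.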
CHX counter: counter-screen for Shiga toxin inhibitors: cycloheximide protein synthesis inhibition | cell reporter, cycloheximide protein synthesis inhibition counterscreen | max response, % | 300,000 tested, 12% active; in the data active = max response mostly above about 13%, no sharp cut-off; inactive = mostly below about 14%; note: read at 38.3 µM for the half of the compounds with a filed dose; 0% is about no effect
Shiga toxin inh: blocks Shiga toxin action in Vero cells. 290,000 tested, 9.2% active. Vero cells, Shiga toxin protein synthesis inhibition reporter. AID 2315. inhibition, % at 38.7 µM; in the data active = inhibition mostly above about 28%, no sharp cut-off; inactive = mostly below about 43%; note: 0% is about no effect
The depositor's hits bear a star; i = inactive; ? = inconclusive; . = no result given; + = active, no number; [ ] = dose if it differs, or a comment. The full list was thinned out, with hits kept by preference. Unless noted, calls come from the whole dose curve; as a rule, active = well fitted curve in the direction sought with a large enough effect; inconclusive = small, poorly fitted or top-dose-only effect, or another doubt; inactive = no such curve, though single readings can be large; an effect the other way counts as inactive or inconclusive.

SMILES | NS1 function inh | AmpC inh detg | AmpC inh no detg | CHX counter | Shiga toxin inh
O=C(CC1Sc2ncnn2C1=O)Nc1ccc(Cl)cc1 (stereo unspecified) | . | 1.8% | -39.4% | -0.1 | -1.2
O=C(Cc1cccs1)N=Nc1c(O)[nH]c2ccc(Br)cc12 | -4.8% | 3.5% | -45.5% | -2.2 | -3.9
Cc1c(NC(=O)Cc2ccc(F)cc2)cccc1-c1nc2cccnc2s1 | . | 19.9% | . | . | .
CCn1cc(C(=O)Nc2cccc(NC(C)=O)c2)c2cc(OC)c(OC)cc2c1=O | -33.2% | -9.2% | 27.9% | 4.9 | -13.7
Cc1ccc(CSc2nnc(SCC(=O)N/N=C/c3ccccc3OCC(=O)O)s2)cc1 | 12.4% | -1.8% | -20.6% | 20.5* | 44.2*
O=C(Nc1nccs1)c1cncc(Br)c1 | . | 5.3% | -31.9% | 48.5* | 95.7*
CC(C)OC(=O)c1cccc(NC(=O)Cn2nnc3sc4c(c3c2=O)CCCC4)c1 | . | 16.3% | . | . | .
Cc1ccc(N2C(=O)CC(Nc3ccc(Cl)c(S(=O)(=O)N(C)C)c3)C2=O)c(C)c1 (stereo unspecified) | -8.0% | -0.8% | 28.2µM* | 5.2 | -13.6
C[C@H](Oc1ccc(Oc2cnc3ccc(Cl)cc3n2)cc1)C(=O)O | -7.9% | . | . | . | .
COc1cccc(NC(=O)c2ccc(-c3ccc([N+](=O)[O-])cc3)o2)c1 | 0.6% | -6.2% | 17.8µM* | 18.3* | 69.8*
CCCN1Cc2cccc(C(=O)Nc3ccc(C(C)=O)cc3)c2C1=O | . | -1.9% | . | . | .
Brc1ccc(Nc2ncnc3[nH]ncc23)cc1 | -0.2% | 1.0% | -21.1% | 11.3 | 22.0
CCN(CC)CCN(C(=O)c1ccc2c(c1)CCCC2)c1nc2ccc(F)cc2s1 | . | -10.0% | -4.4% | 16.3 | 42.1
COc1ccc2nc(NC(=O)CSc3nnnn3C)sc2c1 | 3.4% | 3.2% | -18.1% | 28.3* | 45.8*
Cc1cccc(C(=O)NNC(=O)/C=C/C(=O)O)c1 | . | 5.6% | -41.1% | 2.0 | -6.4
O=C(OCc1cc(=O)n2nc(C3CC3)sc2n1)c1ccc(NC(=O)c2ccccc2Cl)cc1 | . | 7.6% | . | . | .
O=C(NCc1cccs1)c1noc2c1CCCC2 | -3.8% | -6.2% | -8.7% | 14.8* | 36.7
CCCC[C@]12Cc3ccccc3C(O1)c1c(cc(-c3ccccc3)oc1=O)O2 | -66.8% | -11.5%[22.9 µM] | -30.7%[11.4 µM] | 12.6 | +
COc1ccccc1NC(=O)COc1ccc(/C=N/NC(=O)c2cccnc2)cc1 | -4.5% | -0.8% | -10.4% | 6.9 | -11.9
COc1cc(NC(=O)c2cccs2)ccc1NC(=O)c1ccco1 | -13.3% | -5.4% | -22.0% | 40.3* | 126.7*
COc1ccc(Cn2c(CCC(=O)Nc3ccc(OC)c(Cl)c3)nc3cccnc32)cc1 | . | -7.1% | . | . | .
O=c1[nH]nc(SCc2nc3ccccc3s2)n1C1CC1 | 1.2% | 1.3% | -14.3% | 51.8* | 103.4*
O=C(Nc1ccc(N2CCOCC2)c([N+](=O)[O-])c1)c1ccco1 | -9.5% | 3.3% | -16.2% | 20.2* | 69.7*
CCCCn1c(=O)c(CCC(=O)OCC(=O)NCc2ccc(OC)c(OC)c2)nc2ccccc21 | . | -13.2% | 8.7%[11.4 µM] | -1.7 | -3.3
CC(=O)c1ccc(NC(=O)OCCN2CCN(Cc3ccccc3)CCC2=O)cc1 | . | . | . | 20.1 | i
SMILES | NS1 function inh | AmpC inh detg | AmpC inh no detg | CHX counter | Shiga toxin inh
NS(=O)(=O)c1ccc(CNC(=O)c2ccc3c(=O)n4c(nc3c2)CCC4)cc1 | . | ? | -9.5% | . | .
CC1(C)CC(=O)c2cc(N=C/C(C(=O)c3ccccc3)=C(\O)c3ccccc3)c(=O)oc2C1 | -5.4% | 2.6% | -15.2% | 43.2* | 185.1*
Cc1onc(C(=O)Nc2ccc(OC(F)(F)F)cc2)c1[N+](=O)[O-] | 1.4% | -5.2% | -38.0% | 57.2* | 89.2*
O=C(O)c1ccc(N/N=C/c2cccc3nccnc23)cc1 | 7.5% | -1.4% | -10.9% | 27.2* | 44.9*
Cc1nn2cc(-c3ccc(Cl)cc3)cnc2c1Cl | . | -17.6% | -13.1% | 28.9* | 49.3*
CC(=O)c1c(COC(=O)c2ccc(F)cc2)nc2ccccc2[n+]1[O-] | 0.1% | 9.9% | 2.0% | -0.6 | -3.0
CN(C)c1ccc(/C=C(\C#N)c2nc3ccccc3c(=O)[nH]2)cc1 | . | 18.8% | . | . | .
Cc1ccc(NC(=O)c2ccc(-n3cccn3)c([N+](=O)[O-])c2)cc1C | -1.1% | 3.3% | -29.8% | 34.2* | 45.4*
CCOC(=O)C1CCN(C(=O)c2ccc(C)o2)CC1 | . | . | 0.0% | . | .
c1ccc(CSc2ccc(-c3ccccn3)nn2)cc1 | . | 2.0% | -24.5% | 52.0* | 109.8*
CSc1ncc(C(=O)Nc2ccc(C(C)=O)cc2)c(-c2ccccc2)n1 | 10.1% | -0.1% | -35.3% | 40.6* | 51.4*
Cc1cc(C(=O)NC2CCC(C)CC2)c(C)o1 (stereo unspecified) | -22.0% | -3.0% | -32.8% | 51.7* | 79.9*
Cc1[nH]nc2c1C(c1ccc(Cl)cc1)C(C#N)=C(N)O2 (stereo unspecified) | -5.7% | ? | -2.1% | 19.3* | -12.5
c1cncc(-c2noc(-c3ccc4ccccc4c3)n2)c1 | -10.8% | -11.9% | -18.3% | 27.2* | 101.8*
COc1ccccc1/C=C/C=N/NC(=O)c1cnccn1 | -5.8% | 2.9% | -18.9% | 34.7* | 63.7*
Cc1ncc(C[n+]2csc(CCOP(=O)(O)OP(=O)(O)O)c2C)c(N)n1 | . | . | . | 9.1 | 2.7
CC1=NN(C(=S)Nc2ccccc2)C(c2ccccc2)C1 (stereo unspecified) | -4.9% | -1.0% | -35.5% | 6.1 | 40.6
COc1cccc2c1cc1c(=O)n(CC(=O)N3CCN(c4cccc(C(F)(F)F)c4)CC3)nc(C)n12 | . | 22.8% | . | . | .
CCN(CC)c1ccc2cc(-c3nc(-c4ccc(Cl)cc4Cl)cs3)c(=O)oc2c1 | . | -7.3% | . | . | .
Nc1c(Cl)ncnc1N/N=C/c1cccc(O)c1 | -54.9% | ? | -24.9% | 26.4* | 49.7*
Cc1nccc2oc(=O)c(NC(=O)c3ccc(Cl)cc3)cc12 | . | ? | -3.8% | 23.5 | 20.5
Cc1ccc(C(=O)Nc2ncc3c(n2)CC(c2ccco2)CC3=O)cc1 (stereo unspecified) | -29.9% | -12.6% | -36.4% | 25.7* | 129.7
Cc1c(Cl)cccc1NC(=O)CCOc1ccccc1 | . | -10.1% | . | . | .
COc1ccc(CNc2ccc3c(c2)nc(C)n3C)cc1 | -10.6% | -16.1% | -6.1% | 24.8* | 60.2*
N#Cc1ccccc1Cn1c(SCC(=O)NCc2ccccc2)nc2ccccc21 | . | 16.2% | . | . | .
CC(C)c1cc(C(N)=O)c(NC(=O)c2cccc(COc3ccc(Cl)cc3)c2)s1 | -11.5% | ? | -34.5% | 70.0* | 199.7*
Cc1cccc(NC(=O)c2cc3ccccc3o2)c1 | -35.0% | -3.5% | -34.1% | 50.0* | 94.6*
